# Assays:
# Test in all cases: DAPPL (digital affinity profiling via proximity ligation, sequencing); 10 mM Tris-HCl pH 7.5, 50 mM NaCl, 1 mM DTT, 4% glycerol, room temperature, 30 min; GST-TFs on glutathione beads, 16-mer random dsDNA library, 0.1% formaldehyde crosslink after washing; high values mean tight binding
# Details in all cases: protein: recombinant; tags: N-terminal GST; dsDNA, one strand shown
# [1] = biological target: T1, FEV (Homo sapiens, UniProt Q99581 1-238)
# T1 sequence: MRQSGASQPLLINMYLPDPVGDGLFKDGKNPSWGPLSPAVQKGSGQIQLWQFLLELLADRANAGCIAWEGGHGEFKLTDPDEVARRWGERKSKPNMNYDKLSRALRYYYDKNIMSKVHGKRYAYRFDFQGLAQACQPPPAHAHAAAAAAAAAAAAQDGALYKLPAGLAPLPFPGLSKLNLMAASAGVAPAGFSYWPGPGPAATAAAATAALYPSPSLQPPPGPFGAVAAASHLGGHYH
# Outline: (§1)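 The binding signal reported is, for every hexamer, its read frequency for a factor over its read frequency for the tag-only sample. Reads came from pools of yeast-expressed, GST-fused human transcription factors on glutathione beads, barcoded with DNA and mixed with that sample, which were incubated with 200 nmole of a random double-stranded 16-mer DNA library in Tris/NaCl/DTT/glycerol buffer at room temperature for 30 min. After washing, the pools were crosslinked with 0.1% formaldehyde, proximity-ligated with BsaI/T4 ligase for 1 h at 37 °C, PCR-amplified and sequenced on an Illumina NextSeq500.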
# [2] = biological target: ETV5 (Homo sapiens, UniProt P41161 1-510)
# ETV5, sequence (P41161 whole entry): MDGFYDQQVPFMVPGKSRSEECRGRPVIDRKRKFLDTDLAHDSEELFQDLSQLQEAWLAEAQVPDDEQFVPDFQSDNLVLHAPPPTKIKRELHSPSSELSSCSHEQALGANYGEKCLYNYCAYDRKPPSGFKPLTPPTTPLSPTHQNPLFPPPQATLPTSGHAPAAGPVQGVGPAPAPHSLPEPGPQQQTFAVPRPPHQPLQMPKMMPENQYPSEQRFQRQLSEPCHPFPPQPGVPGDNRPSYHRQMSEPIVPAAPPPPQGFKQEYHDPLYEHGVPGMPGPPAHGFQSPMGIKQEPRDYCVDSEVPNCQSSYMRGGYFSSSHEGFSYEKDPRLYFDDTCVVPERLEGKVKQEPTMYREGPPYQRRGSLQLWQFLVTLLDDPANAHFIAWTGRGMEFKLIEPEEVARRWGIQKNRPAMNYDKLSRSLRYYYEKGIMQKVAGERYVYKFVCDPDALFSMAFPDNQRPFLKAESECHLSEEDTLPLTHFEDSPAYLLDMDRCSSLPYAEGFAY
# Outline: as §1
# [3] = biological target: T2, SPIC (Homo sapiens, UniProt Q8N5J4 1-248)
# T2 sequence: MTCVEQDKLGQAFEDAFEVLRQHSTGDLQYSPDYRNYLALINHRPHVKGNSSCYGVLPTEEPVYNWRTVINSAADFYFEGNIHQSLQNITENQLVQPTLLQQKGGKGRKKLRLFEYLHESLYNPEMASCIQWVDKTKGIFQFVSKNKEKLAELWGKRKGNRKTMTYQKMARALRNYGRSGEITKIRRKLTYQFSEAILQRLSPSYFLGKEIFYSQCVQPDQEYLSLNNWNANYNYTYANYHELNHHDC
# Outline: as §1
# [4] = biological target: ELF4 (Homo sapiens, UniProt Q99607 1-663)
# ELF4, sequence (Q99607 whole entry): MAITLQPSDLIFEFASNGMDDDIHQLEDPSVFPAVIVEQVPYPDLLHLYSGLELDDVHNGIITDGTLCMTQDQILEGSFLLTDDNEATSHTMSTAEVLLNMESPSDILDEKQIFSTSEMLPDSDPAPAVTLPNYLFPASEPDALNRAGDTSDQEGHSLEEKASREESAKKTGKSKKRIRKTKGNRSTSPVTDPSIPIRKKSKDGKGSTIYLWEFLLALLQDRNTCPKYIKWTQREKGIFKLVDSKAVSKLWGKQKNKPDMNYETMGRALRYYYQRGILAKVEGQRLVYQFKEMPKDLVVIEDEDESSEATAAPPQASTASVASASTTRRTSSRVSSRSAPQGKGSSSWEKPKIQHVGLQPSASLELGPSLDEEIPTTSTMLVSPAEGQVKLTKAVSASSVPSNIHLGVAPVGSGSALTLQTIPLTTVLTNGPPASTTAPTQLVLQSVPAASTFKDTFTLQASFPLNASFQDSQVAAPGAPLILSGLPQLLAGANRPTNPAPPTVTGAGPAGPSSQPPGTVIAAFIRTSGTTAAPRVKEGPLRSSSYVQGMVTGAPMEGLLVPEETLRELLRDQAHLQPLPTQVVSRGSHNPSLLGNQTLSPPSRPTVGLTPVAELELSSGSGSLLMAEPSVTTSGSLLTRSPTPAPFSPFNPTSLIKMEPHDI
# Outline: as §1
# [5] = biological target: T3, ELK4 (Homo sapiens, UniProt P28324-2 1-405)
# T3 sequence: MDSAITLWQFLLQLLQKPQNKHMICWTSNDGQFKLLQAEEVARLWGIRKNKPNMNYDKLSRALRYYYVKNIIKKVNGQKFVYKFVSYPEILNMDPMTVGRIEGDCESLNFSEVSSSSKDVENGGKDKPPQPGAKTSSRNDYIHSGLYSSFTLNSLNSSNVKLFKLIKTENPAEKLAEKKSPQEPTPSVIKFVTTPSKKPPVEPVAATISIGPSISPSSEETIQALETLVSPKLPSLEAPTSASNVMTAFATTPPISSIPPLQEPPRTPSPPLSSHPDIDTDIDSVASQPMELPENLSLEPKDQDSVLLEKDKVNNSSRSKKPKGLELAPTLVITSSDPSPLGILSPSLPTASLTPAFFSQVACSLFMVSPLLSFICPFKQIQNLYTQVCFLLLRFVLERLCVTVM
# Outline: as §1
# [6] = biological target: T4, ETV2 (Homo sapiens, UniProt O00321 1-342)
# T4 sequence: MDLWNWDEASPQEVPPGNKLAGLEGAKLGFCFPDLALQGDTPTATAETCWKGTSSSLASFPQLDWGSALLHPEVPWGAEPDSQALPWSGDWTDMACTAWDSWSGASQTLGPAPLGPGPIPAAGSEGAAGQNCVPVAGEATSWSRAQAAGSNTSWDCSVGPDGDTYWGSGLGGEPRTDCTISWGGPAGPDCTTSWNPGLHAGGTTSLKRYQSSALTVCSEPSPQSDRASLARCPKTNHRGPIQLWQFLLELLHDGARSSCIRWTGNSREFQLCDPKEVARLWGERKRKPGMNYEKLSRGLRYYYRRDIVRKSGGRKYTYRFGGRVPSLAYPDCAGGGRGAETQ
# Outline: as §1
# [7] = biological target: T5, ELF3 (Homo sapiens, UniProt P78545 1-371)
# T5 sequence: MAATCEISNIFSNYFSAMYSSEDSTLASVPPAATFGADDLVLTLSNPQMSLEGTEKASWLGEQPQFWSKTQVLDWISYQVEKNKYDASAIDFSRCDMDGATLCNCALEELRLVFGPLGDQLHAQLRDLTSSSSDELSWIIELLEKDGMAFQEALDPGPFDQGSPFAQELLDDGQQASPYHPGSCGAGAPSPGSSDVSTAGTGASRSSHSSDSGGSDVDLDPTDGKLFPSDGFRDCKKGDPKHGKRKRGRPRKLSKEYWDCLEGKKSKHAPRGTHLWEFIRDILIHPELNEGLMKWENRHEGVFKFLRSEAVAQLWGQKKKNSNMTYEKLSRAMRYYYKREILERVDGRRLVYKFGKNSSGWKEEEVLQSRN
# Outline: as §1
# [8] = biological target: ETV1 (Homo sapiens, UniProt P50549 1-477)
# ETV1, sequence (P50549 whole entry): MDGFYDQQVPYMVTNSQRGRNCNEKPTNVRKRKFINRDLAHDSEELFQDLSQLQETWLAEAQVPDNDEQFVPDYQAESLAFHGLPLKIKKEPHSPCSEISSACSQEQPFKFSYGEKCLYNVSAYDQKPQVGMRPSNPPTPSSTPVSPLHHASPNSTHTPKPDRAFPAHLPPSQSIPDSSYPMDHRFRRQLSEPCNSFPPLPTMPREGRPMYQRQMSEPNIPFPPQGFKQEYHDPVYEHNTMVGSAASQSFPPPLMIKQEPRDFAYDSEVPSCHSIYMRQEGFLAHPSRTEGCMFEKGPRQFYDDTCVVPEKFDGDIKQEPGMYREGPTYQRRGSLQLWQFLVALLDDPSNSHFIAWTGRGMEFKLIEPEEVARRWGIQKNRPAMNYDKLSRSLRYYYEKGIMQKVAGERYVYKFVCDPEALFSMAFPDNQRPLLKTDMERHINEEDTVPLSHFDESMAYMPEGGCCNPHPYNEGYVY
# Outline: as §1
# [9] = biological target: T6, ERF (Homo sapiens, UniProt P50548 1-548)
# T6 sequence: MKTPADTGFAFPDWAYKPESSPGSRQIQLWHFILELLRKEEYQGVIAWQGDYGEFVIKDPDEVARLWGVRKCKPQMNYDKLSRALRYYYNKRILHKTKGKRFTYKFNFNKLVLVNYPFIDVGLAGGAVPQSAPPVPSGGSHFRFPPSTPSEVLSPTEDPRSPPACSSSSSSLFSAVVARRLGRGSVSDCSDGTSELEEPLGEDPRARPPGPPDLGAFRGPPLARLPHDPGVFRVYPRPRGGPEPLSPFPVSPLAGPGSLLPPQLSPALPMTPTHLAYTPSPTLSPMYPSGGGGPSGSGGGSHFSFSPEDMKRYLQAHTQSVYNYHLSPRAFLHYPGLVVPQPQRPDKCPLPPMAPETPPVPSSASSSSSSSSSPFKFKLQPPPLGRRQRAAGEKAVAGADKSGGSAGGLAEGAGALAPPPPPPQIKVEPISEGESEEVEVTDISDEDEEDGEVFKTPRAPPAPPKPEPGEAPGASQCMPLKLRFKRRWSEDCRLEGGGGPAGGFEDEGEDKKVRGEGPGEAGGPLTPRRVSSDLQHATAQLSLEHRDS
# Outline: as §1
# [10] = biological target: T7, ETV3L (Homo sapiens, UniProt Q6ZN32 1-361)
# T7 sequence: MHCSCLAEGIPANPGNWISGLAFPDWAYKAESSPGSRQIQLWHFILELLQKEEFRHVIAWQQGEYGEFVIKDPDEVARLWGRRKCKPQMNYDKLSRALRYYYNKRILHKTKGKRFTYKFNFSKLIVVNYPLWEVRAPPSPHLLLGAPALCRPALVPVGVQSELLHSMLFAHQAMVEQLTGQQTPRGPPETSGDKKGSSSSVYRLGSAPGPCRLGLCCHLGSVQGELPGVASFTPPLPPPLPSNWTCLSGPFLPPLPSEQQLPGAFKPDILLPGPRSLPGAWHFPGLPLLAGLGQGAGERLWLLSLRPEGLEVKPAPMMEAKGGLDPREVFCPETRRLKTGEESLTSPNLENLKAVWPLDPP
# Outline: as §1
# [11] = biological target: T8, ETS2 (Homo sapiens, UniProt P15036 1-469)
# T8 sequence: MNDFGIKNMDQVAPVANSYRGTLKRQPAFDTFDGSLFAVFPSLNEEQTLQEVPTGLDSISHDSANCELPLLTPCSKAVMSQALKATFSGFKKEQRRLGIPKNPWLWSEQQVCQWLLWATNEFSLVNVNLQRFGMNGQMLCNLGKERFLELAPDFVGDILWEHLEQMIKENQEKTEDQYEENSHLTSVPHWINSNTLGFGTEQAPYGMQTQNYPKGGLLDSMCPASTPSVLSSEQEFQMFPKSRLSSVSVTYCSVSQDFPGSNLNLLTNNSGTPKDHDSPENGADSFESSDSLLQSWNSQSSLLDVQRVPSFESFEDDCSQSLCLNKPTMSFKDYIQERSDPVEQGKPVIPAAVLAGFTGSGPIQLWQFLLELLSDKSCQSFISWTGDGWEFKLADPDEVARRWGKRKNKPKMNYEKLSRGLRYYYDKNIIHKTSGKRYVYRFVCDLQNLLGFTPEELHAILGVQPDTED
# Outline: as §1
# [12] = biological target: T9, SPDEF (Homo sapiens, UniProt O95238 1-335)
# T9 sequence: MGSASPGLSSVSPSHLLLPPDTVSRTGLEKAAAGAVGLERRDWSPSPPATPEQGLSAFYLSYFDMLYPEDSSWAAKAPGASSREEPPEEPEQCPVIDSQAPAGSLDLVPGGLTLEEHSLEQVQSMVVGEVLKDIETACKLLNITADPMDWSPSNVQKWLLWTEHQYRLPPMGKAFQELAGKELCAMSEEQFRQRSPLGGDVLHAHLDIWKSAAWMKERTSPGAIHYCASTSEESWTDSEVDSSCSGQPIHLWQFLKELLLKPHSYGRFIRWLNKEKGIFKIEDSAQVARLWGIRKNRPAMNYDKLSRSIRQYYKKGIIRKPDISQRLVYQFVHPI
# Outline: as §1
# [13] = biological target: T10, ETV7 (Homo sapiens, UniProt Q9Y603 1-341)
# T10 sequence: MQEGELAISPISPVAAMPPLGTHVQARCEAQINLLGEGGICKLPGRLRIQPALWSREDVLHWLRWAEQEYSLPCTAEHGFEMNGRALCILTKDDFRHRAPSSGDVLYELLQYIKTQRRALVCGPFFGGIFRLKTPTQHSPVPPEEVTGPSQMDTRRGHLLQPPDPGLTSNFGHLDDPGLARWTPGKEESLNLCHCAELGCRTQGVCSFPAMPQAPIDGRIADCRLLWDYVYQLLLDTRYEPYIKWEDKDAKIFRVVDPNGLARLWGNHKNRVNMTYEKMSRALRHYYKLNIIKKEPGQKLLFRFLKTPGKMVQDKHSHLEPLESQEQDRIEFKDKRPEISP
# Outline: as §1
# [14] = biological target: T11, ELF5 (Homo sapiens, UniProt Q9UKW6-2 1-255)
# T11 sequence: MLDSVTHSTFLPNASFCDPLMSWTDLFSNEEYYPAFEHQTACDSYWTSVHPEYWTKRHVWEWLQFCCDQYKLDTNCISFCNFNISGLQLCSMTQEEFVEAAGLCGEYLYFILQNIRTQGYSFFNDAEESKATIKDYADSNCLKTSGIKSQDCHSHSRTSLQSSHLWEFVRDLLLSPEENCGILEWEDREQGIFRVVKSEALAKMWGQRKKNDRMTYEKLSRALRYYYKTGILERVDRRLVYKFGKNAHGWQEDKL
# Outline: as §1
# [15] = biological target: T12, ETV3 (Homo sapiens, UniProt P41162-2 1-143)
# T12 sequence: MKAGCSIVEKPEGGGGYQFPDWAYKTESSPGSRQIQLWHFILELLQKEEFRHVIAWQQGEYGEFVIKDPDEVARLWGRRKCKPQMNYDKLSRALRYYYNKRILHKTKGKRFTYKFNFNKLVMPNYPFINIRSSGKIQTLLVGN
# Outline: as §1
# [16] = biological target: ETV6 (Homo sapiens, UniProt P41212 1-452)
# ETV6, sequence (P41212 whole entry): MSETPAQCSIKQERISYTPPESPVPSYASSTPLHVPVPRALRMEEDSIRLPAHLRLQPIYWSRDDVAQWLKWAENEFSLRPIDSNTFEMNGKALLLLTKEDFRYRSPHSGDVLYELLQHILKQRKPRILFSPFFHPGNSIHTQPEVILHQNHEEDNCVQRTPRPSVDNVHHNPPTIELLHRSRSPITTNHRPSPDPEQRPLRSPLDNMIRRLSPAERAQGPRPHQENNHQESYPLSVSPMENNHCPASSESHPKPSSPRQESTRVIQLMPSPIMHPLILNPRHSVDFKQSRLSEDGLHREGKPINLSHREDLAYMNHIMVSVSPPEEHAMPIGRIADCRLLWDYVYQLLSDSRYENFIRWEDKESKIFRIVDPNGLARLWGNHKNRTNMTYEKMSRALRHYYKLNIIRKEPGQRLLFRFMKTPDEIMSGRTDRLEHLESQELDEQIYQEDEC
# Outline: as §1
Sequence,binding signal [1],binding signal [2],binding signal [3],binding signal [4],binding signal [5],binding signal [6],binding signal [7],binding signal [8],binding signal [9],binding signal [10],binding signal [11],binding signal [12],binding signal [13],binding signal [14],binding signal [15],binding signal [16]
CTGTTG,"1.06 fold enrichment (6-mer frequency, TF over GST control)","1.03 fold enrichment (6-mer frequency, TF over GST control)","1.12 fold enrichment (6-mer frequency, TF over GST control)","1.17 fold enrichment (6-mer frequency, TF over GST control)","1.1 fold enrichment (6-mer frequency, TF over GST control)","1.13 fold enrichment (6-mer frequency, TF over GST control)","1.03 fold enrichment (6-mer frequency, TF over GST control)","1.09 fold enrichment (6-mer frequency, TF over GST control)","1.17 fold enrichment (6-mer frequency, TF over GST control)","1.07 fold enrichment (6-mer frequency, TF over GST control)","1.21 fold enrichment (6-mer frequency, TF over GST control)","1.12 fold enrichment (6-mer frequency, TF over GST control)","1.05 fold enrichment (6-mer frequency, TF over GST control)","1.09 fold enrichment (6-mer frequency, TF over GST control)","1.21 fold enrichment (6-mer frequency, TF over GST control)","1.08 fold enrichment (6-mer frequency, TF over GST control)"
GCACAA,"1.1 fold enrichment (6-mer frequency, TF over GST control)","1.07 fold enrichment (6-mer frequency, TF over GST control)","1.09 fold enrichment (6-mer frequency, TF over GST control)","1.11 fold enrichment (6-mer frequency, TF over GST control)","1.08 fold enrichment (6-mer frequency, TF over GST control)","1.03 fold enrichment (6-mer frequency, TF over GST control)","1.13 fold enrichment (6-mer frequency, TF over GST control)","1.04 fold enrichment (6-mer frequency, TF over GST control)","1.16 fold enrichment (6-mer frequency, TF over GST control)","1.08 fold enrichment (6-mer frequency, TF over GST control)","1.12 fold enrichment (6-mer frequency, TF over GST control)","1.05 fold enrichment (6-mer frequency, TF over GST control)","1.09 fold enrichment (6-mer frequency, TF over GST control)","1.1 fold enrichment (6-mer frequency, TF over GST control)","1.14 fold enrichment (6-mer frequency, TF over GST control)","1.11 fold enrichment (6-mer frequency, TF over GST control)"
GTCCCT,"1.28 fold enrichment (6-mer frequency, TF over GST control)","1.18 fold enrichment (6-mer frequency, TF over GST control)","1.29 fold enrichment (6-mer frequency, TF over GST control)","1.31 fold enrichment (6-mer frequency, TF over GST control)","1.27 fold enrichment (6-mer frequency, TF over GST control)","1.22 fold enrichment (6-mer frequency, TF over GST control)","1.23 fold enrichment (6-mer frequency, TF over GST control)","1.26 fold enrichment (6-mer frequency, TF over GST control)","1.22 fold enrichment (6-mer frequency, TF over GST control)","1.16 fold enrichment (6-mer frequency, TF over GST control)","1.31 fold enrichment (6-mer frequency, TF over GST control)","1.37 fold enrichment (6-mer frequency, TF over GST control)","1.22 fold enrichment (6-mer frequency, TF over GST control)","1.23 fold enrichment (6-mer frequency, TF over GST control)","1.26 fold enrichment (6-mer frequency, TF over GST control)","1.21 fold enrichment (6-mer frequency, TF over GST control)"

# — paper PMC7862700, “An all-to-all approach to the identification of sequence-specific readers for epigenetic DNA modifications on cytosine”
